# Source: PubChem BioAssay (National Center for Advancing Translational Sciences (NCATS))
# RORg inh – ROR gamma (mouse) transcription inhibition; P51450; Drosophila S2 Gal4-RORgamma UAS-luciferase reporter, 20 h; Potency, µM (series often up to 53.6 µM), for inactives: at the highest dose activity change, negative = inhibition, actives largely listed as inhibitors; 310,000 compounds, 5.4% hits; AID 2551; note: potency is the fitted concentration of half-maximal effect; nearly all actives have a fitted effect of over 60% in size
# Target sequence (P51450 whole entry, looked up, the tested form may be a part): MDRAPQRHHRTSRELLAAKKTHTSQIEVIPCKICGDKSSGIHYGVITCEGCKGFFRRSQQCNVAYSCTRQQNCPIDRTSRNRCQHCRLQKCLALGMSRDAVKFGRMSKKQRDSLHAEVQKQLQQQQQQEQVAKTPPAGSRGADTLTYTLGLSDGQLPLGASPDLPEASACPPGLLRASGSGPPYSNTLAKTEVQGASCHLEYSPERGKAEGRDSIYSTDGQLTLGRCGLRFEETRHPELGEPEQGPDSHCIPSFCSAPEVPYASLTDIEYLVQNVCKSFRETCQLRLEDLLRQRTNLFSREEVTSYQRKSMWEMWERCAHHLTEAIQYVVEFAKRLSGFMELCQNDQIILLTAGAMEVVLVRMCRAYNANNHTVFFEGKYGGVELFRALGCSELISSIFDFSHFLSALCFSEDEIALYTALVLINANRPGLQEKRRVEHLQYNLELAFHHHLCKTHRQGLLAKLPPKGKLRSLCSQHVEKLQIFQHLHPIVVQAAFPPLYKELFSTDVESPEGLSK
#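 Using a luciferase readout, inhibitors were identified by reduced reporter activity in Drosophila cells coexpressing a copper-inducible Gal4–ROR gamma fusion and UAS-driven Photinus luciferase, incubated 20 hr after 700 uM copper sulfate.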
# Gal4-VP16 FLuc – Gal4-VP16 reporter inhibition counter-screen. Drosophila S2 Gal4-VP16 UAS-luciferase, luminescence, 20 h. 310,000 compounds, 3.5% hits. Potency, µM (series often up to 53.6 µM), inactives show top-dose activity, negative = inhibition, hits mostly inhibitors;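 note: Gal4-VP16 expression switched on by copper sulfate through the metallothionein promoter; potency is the fitted concentration of half-maximal effect; nearly all actives have a fitted effect of over 50% in size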
# ELG1 DNA repair – blocks ELG1-dependent DNA repair in HEK293T cells | HEK293T ELG1-luciferase reporter, luminescence, 16 h; DNA damage induced by 5-fluorouridine | Potency, µM (top dose mostly 46.1 µM), without a hit: at the highest dose activity change, negative = inhibition, usual class: inhibitors | 330,000 compounds, 2.3% hits; note: potency is the fitted concentration of half-maximal effect; nearly all actives have a fitted effect of over 55% in size
#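 5-Fluorouridine DNA damage + compound/DMSO, 2,000 cells/well, 16 h, 37 °C/5% CO2. ONE-Glo, 30 min RT, luminescence. Readout = decrease in reporter signal.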
# TSHR antagonist – human thyrotropin receptor antagonism; P16473; TSHR-expressing cells, TSH-stimulated cAMP HTRF, 2 h; active compounds read low; activity change, negative = inhibition, % at 11.5 µM; 330,000 compounds, 0.2% hits;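 active = activity change below a set negative limit, meaning inhibition stronger than a set level, cut at about -70% in these data; inconclusive = activity change between two set negative limits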
#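 Freshly harvested TSHR cells receive pin-tooled compound, then EC80 TSH at 4nM final. After 2 hours at 37 deg C, antibody in lysis buffer and cAMP-d2 are added; 30 minutes at ambient temperature precede the HTRF read.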
# Coupling enz – inhibits coupling enzyme system, counter-screen for aldolase hits; coupling enzyme system counterscreen, AmpLite Red fluorescence; activity change, negative = inhibition, % at 58.2 µM, hits read low; 290,000 compounds, 0.67% hits; AID 2472; in the data active = activity change below about -30%
#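 Counterscreen lacking aldolase: glyceraldehyde-3-phosphate coupling-enzyme reagent preincubated 10 min at RT with compound (at 57.5 uM final), then substrate/coupling system with AmpLite Red added; fluorescence read at 525/598 nm after 20 min RT.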
# An asterisk follows results filed as active; ? = inconclusive; / = not tested or not shown; [ ] = dose if it differs, or a comment. A selection: hits, their analogues and other compounds. The true share with any hit is near 8%. Unless noted, calls come from the whole dose curve; as a rule, active = well fitted curve in the direction sought with a large enough effect; inconclusive = small, poorly fitted or top-dose-only effect, or another doubt; inactive = no such curve, though single readings can be large; an effect the other way counts as inactive or inconclusive. % is set by controls: 0 for no effect and ±100 for the full control effect.
SMILES,RORg inh,Gal4-VP16 FLuc,ELG1 DNA repair,TSHR antagonist,Coupling enz
Cc1cc(C)n(-c2ccc(C(=O)OC(C)C(=O)Nc3ccc(C(N)=O)cc3)cc2)n1 (stereo not given),/,/,?,-2.1,/
CCCP(=O)(CCC)CCP(=O)(c1ccccc1)c1ccccc1,12.6µM*,-1.9%,-7.5%,15.8,-0.3
COc1ccc2c(c1)c(=O)oc1cc(OCC(=O)N3CCCC(C)C3)ccc12 (stereo not given),-28.6%,10µM*,?,-18.7,2.1
C/C(=N\NC(N)=S)C1(C)CCCCC1,3.55µM*,8.91µM*,-28.1%,-19.5,0.3
C=CCc1c(C)nc(C)nc1N/N=C/c1ccccc1O,?,5.01µM*,?,18.1,-27.1
N#CCN1C(=S)N=C(Nc2cccc(Cl)c2)C12CCCCC2,2.82µM*,?,9.3%,20.8,-0.5
CC(=O)Nc1ccc(NC2=Nc3ccccc3N3C2=Nc2c(c(C)nn2-c2ccccc2)C3c2ccccc2)cc1 (stereo not given),0.0891µM*,0.891µM*,2.82µM*,27.2,/
S=C(NNc1ccnc2cc(Cl)ccc12)Nc1ccc(Cl)cc1Cl,0.0%,-20.9%,20.6µM*,-11.0,-0.9
Cc1cccc(NC(=S)NC(C)C(c2ccccc2)N2CCN(C)CC2)c1C (stereo not given),11.2µM*,-7.5%,?,8.9,0.3
CN1C(=O)C(C)(C)c2cc(S(=O)(=O)NCC3CCC(C(=O)NCc4ccccc4)CC3)ccc21 (stereo not given),21.6%,-23.0%,3.8%,-1.8,-0.7
Cc1ccc(N(C(=O)c2csnn2)C(C(=O)NC2CCCCC2)c2cccnc2)cc1 (stereo not given),18.6%,2.2%,-3.2%,-3.0,0.7
O=C1CS/C(=N/N=C/c2cccs2)N1Cc1ccc(F)cc1,1.5%,-0.6%,20.6µM*,-8.8,2.2
O=C(Nc1ccc(Br)cc1)c1cccc(N2C(=O)C3C4CCC(C4)C3C2=O)c1 (stereo not given),?,-1.2%,16.4µM*,-35.2,1.3
Cc1nc(C)c(-c2ccc(SCC(=O)Nc3ccccc3)nn2)s1,3.6%,-7.5%,?,-4.0,/
CC1=NN(c2ccc(C(=O)O)c(N)c2)C(=O)C1,-0.2%,-11.6%,?,7.3,-36.8*
CCn1c(CN2CCN(CCO)CC2)nc2ccccc21,-10.3%,-8.3%,15.8%,4.1,3.7
O=C(CN1CCN(c2ccccc2O)CC1)Nc1ccccc1C(=O)NCCc1ccccc1,/,/,?,17.0,/
Cc1ccc(C(=O)Nc2nc3ccccc3s2)s1,21.0%,-14.4%,?,-22.0,1.5
O=C(CCNS(=O)(=O)/C=C/c1ccccc1)NCCc1c[nH]c2ccccc12,4.3%,-2.9%,0.0%,-8.2,-3.2
COc1ccc(NS(=O)(=O)c2ccc(NC(=O)c3ccc(N(C)S(C)(=O)=O)cc3)cc2)c(OC)c1,?,11.2µM*,-15.2%,-34.6,-0.2
CC(=O)Nc1ccc(NC(=O)COc2cccc3c2OC(C)(C)C3)cc1,-0.7%,11.7%,-7.2%,-3.3,0.9
CN(C(=O)COc1cccc(C#N)c1)C1CCS(=O)(=O)C1 (stereo not given),/,/,10.5%,5.4,/
O=C(NCc1cccs1)c1nc2c(nnn2Cc2ccccc2Cl)c(=O)[nH]1,10µM*,2.82µM*,16.4µM*,-13.2,11.2
COc1ccc(C(=O)Nn2c(SCC(=O)NC3CCCCC3)nc3ccccc3c2=O)cc1,?,12.6µM*,?,14.2,17.3
O=C(CNC(=O)/C=C/c1ccccc1)N=Nc1c(O)n(Cc2ccccc2)c2ccccc12,21.0%,6.5%,-24.3%,-7.9,7.0
SMILES,RORg inh,Gal4-VP16 FLuc,ELG1 DNA repair,TSHR antagonist,Coupling enz
CCOc1cccc(/C=C/c2ccc3cccc(O)c3n2)c1O,3.55µM*,?,?,-5.7,-9.7
Nc1nonc1-n1nnc(C(=O)N/N=C/c2cccnc2)c1CSc1ccc(Cl)cc1,26.0%,-10.0%,-7.7%,-22.5,-4.1
Cc1cc(NN)nc(Cc2ccccc2)n1,-41.2%,4.5%,2.6%,-2.9,0.3
COc1ccc(CC(=O)NCc2ccccn2)cc1OC,11.2µM*,-5.6%,3.6%,2.2,-2.9
COc1ccc(CN(C)C(=O)COC(=O)c2c(C)nn(-c3ccc(F)cc3)c2Cl)cc1,/,/,13µM*,-22.4,/
COCCn1c(COC)nc2ccccc21,-10.8%,-0.3%,0.6%,0.6,-1.2
CCc1cc(-c2n[nH]c(C)c2-c2ccccc2Cl)c(O)cc1OC,?,?,-3.6%,8.5,-34.9*
S=c1[nH]nc(Cc2ccccc2)n1-c1ccccc1,11.2µM*,20µM*,6.3%,2.3,3.6
COc1ccc2c(c1)-c1nc(NC(=O)c3ccco3)sc1CC2,-16.7%,-1.9%,?,-8.7,-6.2
CC(C)CN(Cc1c(O)ccc2ccccc12)CC(C)C,6.2%,5.2%,-3.4%,-3.8,-9.2
CSCC[C@H](NC(=O)CN)C(=O)N[C@@H](CC(=O)O)C(=O)N[C@@H](CO)C(=O)N[C@@H](CC(C)C)C(=O)N[C@@H](C)C(=O)N[C@@H](Cc1ccccc1)C(=O)N[C@@H](CO)C(=O)NCC(=O)NCC(=O)N[C@@H](CC(C)C)C(N)=O,18.1%,3.2%,/,/,1.2
Cc1ccc(C#N)c(SCc2nnc(-c3ccc(Cl)cc3)o2)n1,3.55µM*,?,?,-8.8,2.0
CC(C)NC(=O)[C@H]1C[C@@H]1[C@H](NC(=O)OCc1ccccc1)c1ccccc1,24.1%,-5.0%,/,/,5.7
FC(F)(F)Sc1ccc(NC(=S)NCc2ccccc2)cc1,12.6µM*,?,0.0%,-32.0,-6.1
O=C(CSc1n[nH]c(-c2ccccc2Cl)n1)NC1CCCCC1,-25.3%,4.5%,1.2%,-14.9,6.2
CC(=O)N1c2ccc(S(=O)(=O)NCC3CCC(C(=O)N4CCCC(C)C4)CC3)cc2CC1C (stereo not given),0.7%,-0.3%,-6.7%,-9.4,/
Cc1nc2ccc(NC(=O)c3ccc([N+](=O)[O-])cc3[N+](=O)[O-])cc2s1,-0.9%,1.3%,20.6µM*,-4.3,-3.1
NC(=O)C1(N2CCCCC2)CCN(C(=O)Nc2ccccc2C(F)(F)F)CC1,-28.6%,-0.9%,2.3%,6.2,-34.5*
C=CCN(CC=C)S(=O)(=O)c1ccc(NC(=O)COc2ccccc2OC)cc1,?,0.5%,?,-6.4,1.1
Nc1ccc(Nc2ccccc2N)cc1,?,-3.7%,18.3%,-0.1,-31.2*
CCn1nc(C)c(CNC(=O)c2cc(COc3ccc(C)nc3)on2)c1C,?,-12.6%,-24.6%,-5.5,1.3
Cc1ccc(OC(C)C(=O)N2CC(=O)Nc3ccccc32)cc1 (stereo not given),4.1%,-16.4%,18.3µM*,20.4,2.9
COc1ccc(-c2csc(Nc3ncccc3C)n2)cc1OC,3.55µM*,-27.2%,?,10.0,0.2
C=NC(C(=O)NC1C(=O)N2C1SC(C)(C)C2C(=O)O)c1ccccc1 (stereo not given),2.5%,-3.1%,/,/,0.9
CCC(=O)NCCC1CCc2ccc3c(c21)CCO3 (stereo not given),23.4%,-3.2%,/,/,2.3
COc1ccc(CN(C)C(=O)C(Cc2ccccc2)NC(=O)c2ccccc2)cc1F (stereo not given),/,/,14.6µM*,-12.6,/
O=C(NNC(=S)NCC1CCCO1)c1cc(Br)ccc1Cl (stereo not given),3.16µM*,20µM*,3.9%,16.5,/
